Measured values: PubChem BioAssay (NCI)
About 79,000 compounds went through this panel and 15% of them were active in at least one assay; those are over-represented in the sample as a whole. A number with no mark means an inactive call. Active and inactive are the calls of the source. Rule as the data show it: active = growth inhibition above about 70%; inactive = the rest.

experiment: NCI Yeast Anticancer Drug Screen. Data for the bub3 strain (AID 167); details: S. cerevisiae bub3 mutant strain, at 50.0 µM (retest, dose inferred, filed as 5.0), hits give high values
How it was run: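 Screening used yeast with an engineered genetic alteration affecting cell cycle control. Compound-exposed cultures were compared with vehicle cultures, and reduced growth was taken as inhibition.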

| Structure (SMILES) | growth inhibition |
| --- | --- |
| O=C1C(N=Nc2ccccc2)=C(O)C2C3C=CC(C3)C12 (stereo not drawn) | 98% (active) |
| CC1CCCC(C(O)(C(=O)O)C2CCCC(C)C2)C1 (stereo not drawn) | 97% (active) |
| Cc1c(Cl)ccc2c1NC(=O)C2(O)CC(=O)c1ccc(Cl)cc1 (stereo not drawn) | 99% (active) |
| Cc1cc2c(=O)[nH]c(N)nc2nc1C | 3% |
| C=C1C(=O)O[C@@H]2C[C@@]3(C)CCC[C@H](C)C3=C[C@H]12 | 95% (active) |
| CCC(=NCCCCCCN=C(CC)c1cc(C)cc([N+](=O)[O-])c1O)c1cc(C)cc([N+](=O)[O-])c1O.[Fe] | 70% (active) |
| CCCCN(CCCC)CC(O)c1cc(-c2ccc(Cl)cc2)nc2c(Cl)cccc12 (stereo not drawn) | 0% |
| COc1ccc2c(c1)CC/C(=C\c1ccc(OCCN(C)C)cc1)C2=O | 25% |
| CCOC(=O)c1cc2c(nc1NCc1ccc(OC)c(OC)c1)/C(=C/c1ccccc1)CCCC2 | 94% (active) |
| CSCS(=O)C[C@H](CO)NC(=O)/C=C/c1c(C)[nH]c(=O)[nH]c1=O (stereo partly drawn) | 98% (active) |
| CCOC(=O)c1c(N)sc2c1CCCCC2 | -42% |
| Cc1cc(N)c(C)c2c1[nH]c1ccc(Br)cc12 | 95% (active) |
| N=C(N)Sc1ccc([N+](=O)[O-])cc1Cl | 59% |
| COc1c(OC)c(C2(O)C(=O)N(C)c3ccccc32)c(OC)c(OC)c1C1(O)C(=O)N(C)c2ccccc21 (stereo not drawn) | -2% |
| Fc1cccc(NC(=S)SCc2ccc(Cl)cc2)c1 | 98% (active) |
| Cc1ccc(/C=N/NS(=O)(=O)c2ccccc2)c(C)c1 | 41% |
| CCCCCCCCCCCCNC(=O)C[n+]1cccc(C(=O)N(C)C)c1 | 21% |
| CN(C)C(=S)/N=c1\ss/c(=N\S(=O)(=O)c2ccccc2)n1-c1ccccc1 | -2% |
| O=C(NCCCl)Nc1c2ccccc2nc2ccccc12 | 19% |
| COc1ccccc1NC(=O)/C(=C/c1ccccc1)C(C)=O | 25% |

| Structure (SMILES) | growth inhibition |
| --- | --- |
| Oc1[nH]c2ccccc2c1N=NC(=S)NCc1ccccn1 | 99% (active) |
| c1cc2c(cc1CCCCCCCCCCc1ccc3c(c1)CCC3)CCC2 | -2% |
| C=Cc1ccccc1C1(O)C=CC(OC)(OC)C=C1 | 9% |
| CN(C)CC1CCc2c(ccc3ccccc23)C1=O (stereo not drawn) | 82% (active) |
| CCCCC(C)(C)OC(=O)Nc1ccc(Br)cc1 | 93% (active) |
| O=C(Nc1ccc(F)c(Cl)c1)Oc1ccc(Br)cc1Br | 11% |
| CCO/C=C1\N=C(C(O)(c2ccc(Cl)cc2)c2ccc(Cl)cc2)OC1=O | 8% |
| O=C1c2ccccc2C(O)(c2ccccc2)c2c(Cl)cccc21 (stereo not drawn) | 14% |
| Nc1ccccc1-c1nc2c(ccc3ccccc32)[nH]1 | 2% |
| CCCCCCCCCCCCCCNCCN | 96% (active) |
| CC(C)CCCC(C)C1CCC2C3CC=C4OC(=O)CCC4(C)C3CCC12C (stereo not drawn) | 91% (active) |
| CC(Br)C(=O)c1ccc2cc(Cl)c3ccccc3c2c1 (stereo not drawn) | 99% (active) |
| N#CSc1ccc2nc(NCO)sc2c1 | 97% (active) |
| c1ccc2c3[nH]c(c2c1)=Nc1ccc(cc1)-c1nc2ccc(cc2o1)N=c1[nH]c(c2ccccc12)=Nc1ccc2nc(oc2c1)-c1ccc(cc1)N=3 | 95% (active) |
| CCOc1ccc2nc(NC(=O)c3c/c(=N\NC(=O)C[N+](C)(C)C)c4ccc(O)cc4o3)sc2c1 | 62% |
| C[C@@H]1CC=C[C@@H](NC(=O)OCc2ccccc2)[C@H]1C=O | 47% |
| O=C(/C=C/c1cccc([N+](=O)[O-])c1)CCl | 98% (active) |
| CCC[CH2][Sn]([CH2]CCC)([O]C(=O)c1cccc(F)c1F)[O]C(=O)c1cccc(F)c1F | 62% |
| O=C(O)CCC(=O)NNc1ccccc1 | 91% (active) |

same assay, conditions: S. cerevisiae bub3 mutant strain, at 50.0 µM, hits give high values

| Structure (SMILES) | growth inhibition |
| --- | --- |
| O=C1C(N=Nc2ccccc2)=C(O)C2C3C=CC(C3)C12 (stereo not drawn) | 98.2% (active) |
| CC1CCCC(C(O)(C(=O)O)C2CCCC(C)C2)C1 (stereo not drawn) | 25.4% |
| Cc1c(Cl)ccc2c1NC(=O)C2(O)CC(=O)c1ccc(Cl)cc1 (stereo not drawn) | 99.3% (active) |
| Cc1cc2c(=O)[nH]c(N)nc2nc1C | -8.85% |
| C=C1C(=O)O[C@@H]2C[C@@]3(C)CCC[C@H](C)C3=C[C@H]12 | 81.3% (active) |
| CCC(=NCCCCCCN=C(CC)c1cc(C)cc([N+](=O)[O-])c1O)c1cc(C)cc([N+](=O)[O-])c1O.[Fe] | 71.7% (active) |
| CCCCN(CCCC)CC(O)c1cc(-c2ccc(Cl)cc2)nc2c(Cl)cccc12 (stereo not drawn) | 98.8% (active) |
| COc1ccc2c(c1)CC/C(=C\c1ccc(OCCN(C)C)cc1)C2=O | 20.4% |
| CCOC(=O)c1cc2c(nc1NCc1ccc(OC)c(OC)c1)/C(=C/c1ccccc1)CCCC2 | 92.5% (active) |
| CSCS(=O)C[C@H](CO)NC(=O)/C=C/c1c(C)[nH]c(=O)[nH]c1=O (stereo partly drawn) | 88.7% (active) |
| CCOC(=O)c1c(N)sc2c1CCCCC2 | 50.4% |
| Cc1cc(N)c(C)c2c1[nH]c1ccc(Br)cc12 | 87.2% (active) |
| N=C(N)Sc1ccc([N+](=O)[O-])cc1Cl | 86.2% (active) |
| COc1c(OC)c(C2(O)C(=O)N(C)c3ccccc32)c(OC)c(OC)c1C1(O)C(=O)N(C)c2ccccc21 (stereo not drawn) | 4.85% |
| Fc1cccc(NC(=S)SCc2ccc(Cl)cc2)c1 | 99.5% (active) |
| Cc1ccc(/C=N/NS(=O)(=O)c2ccccc2)c(C)c1 | 11.1% |
| CCCCCCCCCCCCNC(=O)C[n+]1cccc(C(=O)N(C)C)c1 | 3.35% |
| CN(C)C(=S)/N=c1\ss/c(=N\S(=O)(=O)c2ccccc2)n1-c1ccccc1 | 29.1% |
| O=C(NCCCl)Nc1c2ccccc2nc2ccccc12 | 34.9% |
| COc1ccccc1NC(=O)/C(=C/c1ccccc1)C(C)=O | -4.75% |

| Structure (SMILES) | growth inhibition |
| --- | --- |
| Oc1[nH]c2ccccc2c1N=NC(=S)NCc1ccccn1 | 90.8% (active) |
| c1cc2c(cc1CCCCCCCCCCc1ccc3c(c1)CCC3)CCC2 | 2.95% |
| C=Cc1ccccc1C1(O)C=CC(OC)(OC)C=C1 | 44.2% |
| CN(C)CC1CCc2c(ccc3ccccc23)C1=O (stereo not drawn) | 58.8% |
| CCCCC(C)(C)OC(=O)Nc1ccc(Br)cc1 | 35.5% |
| O=C(Nc1ccc(F)c(Cl)c1)Oc1ccc(Br)cc1Br | 15.5% |
| CCO/C=C1\N=C(C(O)(c2ccc(Cl)cc2)c2ccc(Cl)cc2)OC1=O | 43.1% |
| O=C1c2ccccc2C(O)(c2ccccc2)c2c(Cl)cccc21 (stereo not drawn) | 80% (active) |
| Nc1ccccc1-c1nc2c(ccc3ccccc32)[nH]1 | 62.3% |
| CCCCCCCCCCCCCCNCCN | 89.5% (active) |
| CC(C)CCCC(C)C1CCC2C3CC=C4OC(=O)CCC4(C)C3CCC12C (stereo not drawn) | 86.3% (active) |
| CC(Br)C(=O)c1ccc2cc(Cl)c3ccccc3c2c1 (stereo not drawn) | 67.8% |
| N#CSc1ccc2nc(NCO)sc2c1 | 95.4% (active) |
| c1ccc2c3[nH]c(c2c1)=Nc1ccc(cc1)-c1nc2ccc(cc2o1)N=c1[nH]c(c2ccccc12)=Nc1ccc2nc(oc2c1)-c1ccc(cc1)N=3 | 77% (active) |
| CCOc1ccc2nc(NC(=O)c3c/c(=N\NC(=O)C[N+](C)(C)C)c4ccc(O)cc4o3)sc2c1 | 99.3% (active) |
| C[C@@H]1CC=C[C@@H](NC(=O)OCc2ccccc2)[C@H]1C=O | 5.3% |
| O=C(/C=C/c1cccc([N+](=O)[O-])c1)CCl | 99.5% (active) |
| CCC[CH2][Sn]([CH2]CCC)([O]C(=O)c1cccc(F)c1F)[O]C(=O)c1cccc(F)c1F | 87.9% (active) |
| O=C(O)CCC(=O)NNc1ccccc1 | 90.3% (active) |
